# Reference: ChEMBL document CHEMBL5606458, “ASAP - ZIKV NS2B-NS3 protease fluorescence single point” (2024)
# In all, about 2,700 compounds went through this assay and about 160 (5.9%) showed an effect of 50% or more. What follows is part of a selection rich in strong results, with near analogues and random picks from the rest.
# Target: Nonstructural protein 3 (Zika virus) (UniProt A0A024AXB9)
# [1] = PRVABC59, Concentration 50.0 uM, Number of replicates 1.0
# [2] = PRVABC59, Concentration 10.0 uM, Number of replicates 1.0
# Nonstructural protein 3 (Zika virus), sequence (A0A024AXB9 as listed by the source): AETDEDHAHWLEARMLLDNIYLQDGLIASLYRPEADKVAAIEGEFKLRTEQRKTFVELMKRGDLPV
structure (smiles),measurement,setting,value
CNC(=O)c1cc(Cl)c(OC)cc1NS(=O)(=O)c1ccc(Oc2ccccc2Cl)cc1,inhibition,"PRVABC59, Concentration 49.5 uM, Number of replicates 2.0, Standard deviation 2.6404535290867552 %",34.2%
same,inhibition,"PRVABC59, Concentration 99.01 uM, Number of replicates 2.0, Standard deviation 0.459760751442422 %",79.4%
same,inhibition,"PRVABC59, Concentration 198.0 uM, Number of replicates 2.0, Standard deviation 0.11085228072983687 %",89.8%
CNC(=O)c1cc(Cl)ccc1NS(=O)(=O)c1cccc(Oc2ccccc2)c1,inhibition,"PRVABC59, Concentration 49.5 uM, Number of replicates 2.0, Standard deviation 3.0665234385287206 %",9.77%
same,inhibition,"PRVABC59, Concentration 99.01 uM, Number of replicates 2.0, Standard deviation 2.7531252049731103 %",15.8%
same,inhibition,"PRVABC59, Concentration 198.0 uM, Number of replicates 2.0, Standard deviation 3.162284112918565 %",28.1%
Cc1cc(NS(=O)(=O)c2ccc(Oc3ccccc3Cl)cc2)c(C(=O)NCC(F)(F)F)cc1F,inhibition,"PRVABC59, Concentration 49.5 uM, Number of replicates 2.0, Standard deviation 1.109661109382951 %",38%
same,inhibition,"PRVABC59, Concentration 99.01 uM, Number of replicates 2.0, Standard deviation 0.5262974754243883 %",43.1%
same,inhibition,"PRVABC59, Concentration 198.0 uM, Number of replicates 2.0, Standard deviation 0.754567504357695 %",32.6%
CNC(=O)c1cc(Cl)c(F)cc1NS(=O)(=O)c1ccc(Oc2ccccc2Cl)cc1,inhibition,"PRVABC59, Concentration 49.5 uM, Number of replicates 2.0, Standard deviation 0.22897404989083275 %",53.5%
same,inhibition,"PRVABC59, Concentration 99.01 uM, Number of replicates 2.0, Standard deviation 0.1399302344544729 %",88.1%
same,inhibition,"PRVABC59, Concentration 198.0 uM, Number of replicates 2.0, Standard deviation 0.21988651500230783 %",90.5%
NC(=O)c1ccccc1NS(=O)(=O)c1ccc(Oc2ccccc2Cl)cc1,inhibition,"PRVABC59, Concentration 49.5 uM, Number of replicates 2.0, Standard deviation 0.8239548725855442 %",-1.32%
same,inhibition,"PRVABC59, Concentration 99.01 uM, Number of replicates 2.0, Standard deviation 0.884539787208196 %",2%
same,inhibition,"PRVABC59, Concentration 198.0 uM, Number of replicates 2.0, Standard deviation 0.6321029239261367 %",31.5%
CCc1ccc(NS(=O)(=O)c2ccc(Oc3ccccc3Cl)cc2)c(C(=O)NC)c1,inhibition,"PRVABC59, Concentration 49.5 uM, Number of replicates 2.0, Standard deviation 1.2139175769082269 %",14.3%
same,inhibition,"PRVABC59, Concentration 99.01 uM, Number of replicates 2.0, Standard deviation 1.880844587297581 %",19.5%
same,inhibition,"PRVABC59, Concentration 198.0 uM, Number of replicates 2.0, Standard deviation 1.9898788215700518 %",28.9%
CNC(=O)c1cc(Cl)ccc1NS(=O)(=O)c1ccc(Oc2ccccc2Cl)cc1,inhibition,"PRVABC59, Concentration 49.5 uM, Number of replicates 2.0, Standard deviation 4.182044982903414 %",16.8%
same,inhibition,"PRVABC59, Concentration 99.01 uM, Number of replicates 2.0, Standard deviation 0.7456984587318506 %",44.5%
same,inhibition,"PRVABC59, Concentration 198.0 uM, Number of replicates 2.0, Standard deviation 0.5270959053225787 %",31.5%
CNC(=O)c1cc(C#N)ccc1NS(=O)(=O)c1ccc(Oc2ccccc2Cl)cc1,inhibition,"PRVABC59, Concentration 49.5 uM, Number of replicates 2.0, Standard deviation 1.5671297466159566 %",15.1%
same,inhibition,"PRVABC59, Concentration 99.01 uM, Number of replicates 2.0, Standard deviation 1.4439402403900108 %",25.1%
same,inhibition,"PRVABC59, Concentration 198.0 uM, Number of replicates 2.0, Standard deviation 0.43015410765006534 %",58.3%
O=Cc1ccc(N2CCC(C(=O)N3CCC(N4CCc5ccccc5C4)CC3)CC2)cc1,inhibition,[1],31.7%
NS(=O)(=O)c1nc(C(=O)N2CCc3c(CO)cccc32)n2ccccc12,inhibition,"PRVABC59, Concentration 49.5 uM, Number of replicates 2.0, Standard deviation 0.7415262579040602 %",14.9%
same,inhibition,"PRVABC59, Concentration 99.01 uM, Number of replicates 2.0, Standard deviation 0.42632784815485236 %",16%
same,inhibition,"PRVABC59, Concentration 198.0 uM, Number of replicates 2.0, Standard deviation 0.11314911538628655 %",22.8%
O=Cc1ccc(N2CCC(C(=O)Nc3ccc(Br)cc3O)CC2)cc1,inhibition,[1],36.5%
O=Cc1ccc(N2CCC(C(=O)Nc3ncc(Br)cc3O)CC2)cc1,inhibition,[1],63.3%
O=Cc1ccc(N2CCC(C(=O)Nc3cccc(Br)n3)CC2)cc1,inhibition,[1],69.5%
O=Cc1ccc(N2CCC(C(=O)NCCc3ccc(O)c(O)c3)CC2)cc1,inhibition,[1],48.5%
O=Cc1ccc(N2CCC(C(=O)NC[C@H](O)c3ccc(O)c(O)c3)CC2)cc1,inhibition,[1],37%
O=Cc1ccc(N2CCC(C(=O)NCCC3CCN(Cc4ccccc4)CC3)CC2)cc1,inhibition,[1],36.7%
CC(=O)Nc1cccc(CNC(=O)C2CCN(c3ccc(C=O)cc3)CC2)c1,inhibition,[2],37.6%
O=Cc1ccc(N2CCC(C(=O)NCc3cccc(-c4ccccc4)c3)CC2)cc1,inhibition,[2],66.7%
O=Cc1ccc(N2CCC(C(=O)NCCc3ccccc3[N+](=O)[O-])CC2)cc1,inhibition,[1],31.8%
O=Cc1ccc(N2CCC(C(=O)NCCN3CCc4ccccc43)CC2)cc1,inhibition,[1],67.9%
CC1CCN(CCCCNC(=O)C2CCN(c3ccc(C=O)cc3)CC2)CC1,inhibition,[1],38.3%
Cc1ccc(N)cc1NC(=O)c1ccc2c(c1)CCNCC2,inhibition,"PRVABC59, Concentration 49.95 uM, Number of replicates 2.0, Standard deviation 12.72305005425739 %",-5.44%
same,inhibition,"PRVABC59, Concentration 99.9 uM, Number of replicates 2.0, Standard deviation 9.350903464198954 %",18.5%
CCN1CCN(c2ccc(NC(=O)C3CCN(c4ccc(C=O)cc4)CC3)cc2)CC1,inhibition,[1],54.8%
O=Cc1ccc(N2CCC(C(=O)NC[C@@H]3CCCN4CCCC[C@H]34)CC2)cc1,inhibition,[1],36.4%
CN1[C@@H]2CCC[C@H]1C[C@@H](NC(=O)C1CCN(c3ccc(C=O)cc3)CC1)C2,inhibition,[1],43.1%
N#Cc1ccc(NC(=O)C2CCN(c3ccc(C=O)cc3)CC2)cc1Br,inhibition,[1],22.8%
Cc1ccc2cccc(NC(=O)C3CCN(c4ccc(C=O)cc4)CC3)c2n1,inhibition,[1],60.8%
CCn1ccnc(N2CC[C@H](c3cccc(C#N)c3)C2)c1=O,inhibition,"PRVABC59, Concentration 50.0 uM, Number of replicates 2.0, Standard deviation 16.00595625597801 %",20.3%
same,inhibition,"PRVABC59, Concentration 100.0 uM, Number of replicates 2.0, Standard deviation 3.036416764525631 %",15.1%
same,inhibition,"PRVABC59, Concentration 200.0 uM, Number of replicates 2.0, Standard deviation 6.611719762363672 %",25.1%
CNc1cc(COc2cccnc2F)nc(N2CCNCC2)n1,inhibition,"PRVABC59, Concentration 49.5 uM, Number of replicates 2.0, Standard deviation 2.059359081452019 %",4.89%
same,inhibition,"PRVABC59, Concentration 99.01 uM, Number of replicates 2.0, Standard deviation 2.151250675148563 %",12.3%
same,inhibition,"PRVABC59, Concentration 198.0 uM, Number of replicates 2.0, Standard deviation 2.3891841335084476 %",24%
CCn1ccnc(N2CC[C@H](c3ccc(F)cc3)C2)c1=O,inhibition,"PRVABC59, Concentration 49.5 uM, Number of replicates 2.0, Standard deviation 0.27991239382631117 %",8.78%
same,inhibition,"PRVABC59, Concentration 99.01 uM, Number of replicates 2.0, Standard deviation 0.05869134101275442 %",18.2%
same,inhibition,"PRVABC59, Concentration 198.0 uM, Number of replicates 2.0, Standard deviation 0.2009049231321535 %",32.5%
O=C(O)c1ccn(C2CCN(Cc3c[nH]c4ccccc34)CC2)n1,inhibition,"PRVABC59, Concentration 49.5 uM, Number of replicates 2.0, Standard deviation 1.5195725914554161 %",20.5%
same,inhibition,"PRVABC59, Concentration 99.01 uM, Number of replicates 2.0, Standard deviation 1.1461623032421138 %",35.4%
same,inhibition,"PRVABC59, Concentration 198.0 uM, Number of replicates 2.0, Standard deviation 1.0942994260377004 %",52.6%
NC(=O)C1CCN(Cc2c[nH]c3ccccc23)CC1,inhibition,"PRVABC59, Concentration 49.5 uM, Number of replicates 2.0, Standard deviation 3.887096953751933 %",5.72%
same,inhibition,"PRVABC59, Concentration 99.01 uM, Number of replicates 2.0, Standard deviation 2.3727111220616615 %",14.1%
same,inhibition,"PRVABC59, Concentration 198.0 uM, Number of replicates 2.0, Standard deviation 2.367525373820881 %",27.9%
